Reference: paper PMC4336329 (PLoS ONE, 2015)
Screen size: about 310,000 compounds; about 14,000 (4.5%) showed an effect of 50% or more. The effect is printed as a negative number. The entries come from a sample that favours strong results as a whole.

Molecular target: human ether-à-go-go-related gene (hERG) potassium channel (human, UniProt Q12809)
Test: primary screen, population patch clamp on CHO cells stably expressing hERG; higher = less effect of the substance
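Note: peak tail current of the secondary pulse compared with the same well before compound.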

Chain of human ether-à-go-go-related gene (hERG) potassium channel (Q12809 whole entry, looked up): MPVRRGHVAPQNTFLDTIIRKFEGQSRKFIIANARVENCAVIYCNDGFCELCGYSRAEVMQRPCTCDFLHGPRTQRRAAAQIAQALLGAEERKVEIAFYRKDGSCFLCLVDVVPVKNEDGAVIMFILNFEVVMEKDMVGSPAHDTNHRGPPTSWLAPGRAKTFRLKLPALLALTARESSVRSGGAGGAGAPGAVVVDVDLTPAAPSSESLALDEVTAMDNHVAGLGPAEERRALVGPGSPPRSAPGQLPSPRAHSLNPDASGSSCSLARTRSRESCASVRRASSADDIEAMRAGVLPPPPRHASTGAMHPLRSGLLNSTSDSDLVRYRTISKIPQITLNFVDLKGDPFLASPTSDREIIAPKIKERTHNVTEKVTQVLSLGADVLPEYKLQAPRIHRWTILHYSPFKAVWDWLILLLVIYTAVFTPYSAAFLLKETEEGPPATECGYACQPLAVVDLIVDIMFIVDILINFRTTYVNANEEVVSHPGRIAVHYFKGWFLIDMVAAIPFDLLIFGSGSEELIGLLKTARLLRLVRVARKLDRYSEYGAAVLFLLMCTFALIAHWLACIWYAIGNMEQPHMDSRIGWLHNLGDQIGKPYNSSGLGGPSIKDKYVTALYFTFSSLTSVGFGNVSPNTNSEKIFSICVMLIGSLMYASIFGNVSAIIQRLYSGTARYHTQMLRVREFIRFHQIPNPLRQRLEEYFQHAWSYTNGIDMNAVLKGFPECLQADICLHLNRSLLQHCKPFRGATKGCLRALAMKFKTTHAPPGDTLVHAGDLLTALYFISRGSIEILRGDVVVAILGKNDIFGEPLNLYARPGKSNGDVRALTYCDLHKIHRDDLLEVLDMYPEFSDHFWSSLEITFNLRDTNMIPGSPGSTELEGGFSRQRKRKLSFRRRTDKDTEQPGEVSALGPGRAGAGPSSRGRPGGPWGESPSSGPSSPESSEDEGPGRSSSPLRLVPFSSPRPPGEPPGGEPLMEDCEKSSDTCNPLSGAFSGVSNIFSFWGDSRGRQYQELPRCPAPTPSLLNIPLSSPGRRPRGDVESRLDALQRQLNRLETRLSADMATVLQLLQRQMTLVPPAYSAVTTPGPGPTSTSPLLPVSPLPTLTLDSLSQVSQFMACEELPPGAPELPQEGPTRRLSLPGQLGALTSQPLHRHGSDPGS

| Compound | hERG current change (%, negative = inhibition) at 10uM |
| --- | --- |
| O=C(CSc1nnc(-c2ccccc2Br)o1)Nc1nncs1 | -57.9% |
| COc1cc(C2CC(=O)Oc3c2c(=O)n(C)c2ccccc32)ccc1O (stereo not drawn) | 14.7% |
| COc1cc(NC(=O)Cn2cnc(S(=O)(=O)N3CCCCC3)c2)cc(OC)c1OC | 14.9% |
| N#Cc1ccccc1OCC(=O)Nc1cccc(S(=O)(=O)N2CCCC2)c1 | 5.17% |
| Cc1c(C)c(C)c2[nH]c(=S)[nH]c2c1C | 24.9% |
| Cc1ccc(OCC(=O)Nc2oc(-c3ccccc3)c(-c3ccccc3)c2C#N)cc1 | 17.7% |
| COC(=O)c1ccc([C@H](NC(=O)c2ccco2)[C@]2(C)C[C@H]2C2CCCCC2)cc1 | 9.14% |
| COc1ccc(-c2csc3nc(-c4ccccc4F)oc(=O)c23)cc1OC | -3.61% |
| COc1ccc(/C=C/C(=O)N2CC(C)OC(C)C2)cc1OC (stereo not drawn) | -11% |
| COc1ccc(CCNC(=O)C(CC(C)C)NC(N)=O)cc1 (stereo not drawn) | 9.22% |
| O=C(NCCSc1ccccc1)c1ccc(CN2CCOCC2)cc1 | -10.3% |
| Cc1csc(NC(=O)CS(=O)(=O)c2ccccc2)n1 | -18.1% |
| O=C(Nc1nc2ccc(F)cc2s1)C1CC(=O)N(c2ccc3c(c2)OCCO3)C1 (stereo not drawn) | -8.48% |
| OCC1(Cc2ccccc2)CCN(Cc2ccc(-c3ccco3)cc2)CC1 | -66.6% |
| CSc1ccccc1OCc1cc(C(=O)N(C)C(C)c2ccccn2)no1 (stereo not drawn) | -10.6% |
| O=C(CN1CCCCC1)Nc1ccc(N2CCCCCC2)cc1.O=C(O)C(=O)O | -88.7% |
| COc1ccc(CNCC(O)(c2ccc(Cl)cc2)c2ccc(Cl)cc2)cc1OC | -30.9% |
| Cc1cccc(C)c1NC(=O)C1c2cccc[n+]2CC(=O)N1Cc1cccs1.[I-] (stereo not drawn) | 4.89% |
| CC(OC(=O)c1cccs1)C(=O)NCc1ccc2c(c1)OCO2 (stereo not drawn) | 15.4% |
| CN(C)CCN=Cc1c(O)n(CCC2=CCCCC2)c(=O)[nH]c1=O | -24.2% |
| COc1ccccc1NS(=O)(=O)c1cccc(NC(=O)c2nc3nc(C)cc(C)n3n2)c1 | -55.2% |
| Cc1csc(NC(=O)c2ccccc2C(=O)O)n1 | -0.365% |
| Cn1c(=O)[nH]c(=O)c2c1[nH]c(=S)n2Cc1ccccc1 | 17.5% |
| CN1C(N)=NC(=O)/C1=C\c1ccc(Br)cc1 | 8.35% |
| COc1ccc(NC(=S)N(CCC(C)C)C2CCN(C(C)C)CC2)cc1Cl | -68.1% |
| Cc1cccnc1NC(=O)CNC(=O)COc1ccccc1 | 6.69% |
| COc1ccc(Cc2nc3ccccc3n2CC(=O)N/N=C/c2ccc(O)cc2)cc1OC | 0.975% |
